# Measured potencies and affinities stand elsewhere. The source made the active and inactive calls. How the calls were made is not given here.
# Experiment: THP-1 cell cytotoxicity, cytotoxicity control, set 4 (AID 504911)
# Conditions: THP-1 cytotoxicity; series mostly up to 100 µM; viability: at the top concentration
row,Compound,viability
1,CC1CCN(C(=O)CSc2nc3ccccc3c(=O)[nH]2)CC1,99.6% (inactive)
2,CN[C@@H]1[C@H](O[C@H]2[C@H](O[C@H]3[C@H](O)[C@@H](O)[C@H](N=C(N)N)[C@@H](O)[C@@H]3N=C(N)N)O[C@@H](C)[C@]2(O)C=O)O[C@@H](CO)[C@H](O)[C@H]1O,115% (inactive)
3,O=C(CSc1nc2ccccc2c(=O)[nH]1)NC1CCCCC1,113% (inactive)
4,Nc1cc(=O)[nH]c(SCC(=O)NC2CCCCC2)n1,93.1% (inactive)
5,CC[C@@H](CO)NCCN[C@@H](CC)CO,110% (inactive)
6,Cc1cc(=O)[nH]c(SCC(=O)NC2CCCCC2)n1,106% (inactive)
7,NNC(=O)c1ccncc1,118% (inactive)
8,CCOC1OC(=O)C(Cl)=C1Nc1ccccc1C (stereo not drawn),91.9% (inactive)
9,Cc1nc(SCC(=O)NC2CCCC2)[nH]c(=O)c1C,110% (inactive)
10,CCC(Sc1nc2ccccc2c(=O)[nH]1)C(=O)NC1CCCCC1 (stereo not drawn),102% (inactive)
11,Cn1c(SCC(=O)NC2CCCCC2)nc2ccccc2c1=O,94.2% (inactive)
12,COc1c(N2CCNC(C)C2)c(F)cc2c(=O)c(C(=O)O)cn(C3CC3)c12 (stereo not drawn),107% (inactive)
13,CCC(Sc1nc2ccccc2c(=O)[nH]1)C(=O)Nc1cccc(OC)c1 (stereo not drawn),91.9% (inactive)
14,Cc1nc(SCC(=O)NC2CCCCC2)[nH]c(=O)c1C,98.9% (inactive)
15,Cc1ccc(NC(=O)COC(=O)CCc2c[nH]c3ccccc23)cc1[N+](=O)[O-],113% (inactive)
16,CN(C)C(=O)CSc1nc2ccccc2c(=O)[nH]1,103% (inactive)
17,CC(C)CCNC(=O)CSc1nc2c(c(=O)[nH]1)CCC2,82.7% (inactive)
18,Cc1ccc(NC(=O)CSc2nc3ccccc3c(=O)[nH]2)cc1Cl,92.1% (inactive)
